The sample as a whole holds a higher share of hits than the screen did.
TTR transcr act: activators of transthyretin transcription | actives 1.3% (n = 92,000) | SH-SY5Y TTR promoter Gaussia luciferase, luminescence; 100% = recombinant luciferase protein wells | AID 1117267 | activation, % at 16.7 µM;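 active = activation above the mean of all tested compounds plus 3 SD, cut at about 9.5% in these data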;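 note: cells exposed to compounds for one day before reading; 0% = median of all test compound wells on the plate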
TTR inh HuH7: decreases TTR transcription in HuH7 cells in activator counter-screen; actives 4% (n = 1,100); inhibition, % at 16.7 µM; shares compounds with TTR transcr act; HuH7 TTR promoter-Gaussia luciferase reporter, luminescence;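 active = average inhibition above the solvent-only control wells' mean plus 3 SD, cut at about 15% in these data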;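 note: 0% = cells with DMSO only and 100% = cells with inhibitor control FD; inhibitors lower well luminescence so higher value means more inhibition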
TTR up confirm: confirmation of human transthyretin transcription activators; shares compounds with TTR transcr act; SHSY5Y TTR promoter Gaussia luciferase, luminescence; 100% = purified Lucia enzyme wells, no cells; activation, % at 16.7 µM; 1,100 tested, under 10 active; AID 1117280;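 active = mean activation above a set limit taken from the earlier primary screen, cut at about 11% in these data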;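 note: 0% = DMSO-treated cells and 100% = recombinant Lucia luciferase without cells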
Numbers without * were called inactive.

SMILES	TTR transcr act	others
CCCC1CCC2(CC1)CCC2OC(=O)Nc1c(OC)cccc1OC (stereo not given)	0
CCOC(=O)COc1ccc2c3c(c(=O)oc2c1C)CCC3	1
Cc1ccc(N(C(=O)c2csnn2)C(C(=O)NC2CCCC2)c2ccncc2)c(C)c1 (stereo not given)	0
Cc1ccc(NC(=O)CN(C)C(=O)COc2c(Cl)cc(Cl)c3ccc(C)nc23)cc1	13*	TTR inh HuH7=-42;TTR up confirm=0
C[C@H]1CCCN1c1ccc2c(c1)O[C@@H]1CCN(C1)S2(=O)=O	3
O=C(O)CCNS(=O)(=O)c1ccccc1	0
COCCCNC(=O)c1ccc(Cn2c(=O)c3ccccc3n(Cc3ccc([N+](=O)[O-])cc3)c2=O)cc1	0
Cc1cccc(C)c1NC(=O)c1csc([C@H]2C[C@H](O)[C@@H](CO)O2)n1	-2
O=C(c1ccccc1)c1n[nH]c(-c2ccccc2)cc1=O	-5
CCOC(=O)N/N=C\c1sccc1C	-1
COc1ccc(-c2c3c(nc4sc5c(=O)[nH]c(C)nc5c24)CCC3)cc1	16*	TTR inh HuH7=-6;TTR up confirm=-1
COCc1nc2sc3c(c2c(=O)[nH]1)CCCC3	2
COc1ccc2c(c1)/C(=N/OC(=O)c1cccs1)CCC2	0
O=C(NCc1ccco1)c1cc2n(n1)C(C(F)(F)F)CC(c1ccc(Cl)c(Cl)c1)N2 (stereo not given)	-1
O=C(N/N=C/c1ccco1)C1CC(=O)N(c2ccccc2)C1 (stereo not given)	1
O=C(O)c1cc([N+](=O)[O-])cc2ccccc12	15*	TTR inh HuH7=-1;TTR up confirm=0
O=C(COC(=O)c1ccc(CO)cc1)Nc1ccc2ccccc2c1	-1
CC(C)CN1C(=O)C[C@]2(C(=O)N(C)c3ccc(NC(=O)C(C)(C)C)cc32)C1c1ccccc1 (stereo not given in full)	0
COc1cc(/C=C(\C#N)C(=O)Nc2ccccn2)ccc1O	1
COC(CNC(=O)[C@H](Cc1ccccc1)NCC(=O)NC1CCCCC1)OC	0
COc1ccc(S(=O)(=O)N2CCCC2C(=O)NCc2ccccc2Cl)cc1 (stereo not given)	-2
O=C1NC(Cc2ccc(O)cc2)c2nc3ccc(F)cc3c(=O)n2-c2ncccc21 (stereo not given)	-2
CCS(=O)(=O)C(=C1Nc2ccccc2N1)S(=O)(=O)CC	21*	TTR inh HuH7=-13;TTR up confirm=2
CC1(C)CC(=O)C=C(c2ccc(COC(=O)c3cccc(C(F)(F)F)c3)cc2)C1=O	-1
O=C(Nc1ccccc1)c1ccn[nH]1	15*	TTR inh HuH7=-9;TTR up confirm=-1
SMILES	TTR transcr act	others
COc1ccc(NC(=O)CSc2nc3c(c(=O)n2-c2ccc(F)cc2)SCC3)c(OC)c1	15*	TTR inh HuH7=-10;TTR up confirm=0
COc1ccc(NS(=O)(=O)c2cccc(C(=O)O)c2)cc1S(=O)(=O)N1CCOCC1	1
CCOC(=O)C1=C(C)N=C2SC(C(=O)OC)=CC(=O)N2C1c1ccc(OC)cc1 (stereo not given)	0
O=C(CNC(=O)c1ccc(Cl)cc1Cl)NCCCn1ccnc1	-1
c1nc(NCC2CCOC2)c2cc(-c3ccc4c(c3)OCO4)ccc2n1 (stereo not given)	-2
COc1cc(C(=O)NC2CC(C)CC(C)(C)C2)cc(OC)c1OC (stereo not given)	-1
CC1(c2nnnn2Cc2ccccc2)CCC(=O)N1CCc1ccccc1F (stereo not given)	11*	TTR inh HuH7=-11;TTR up confirm=0
CCC(C)[C@H](NC(=O)Nc1ccccc1F)C(=O)O (stereo not given in full)	9
C[C@H]1[C@@H](OC(=O)N2CCOCC2)CC[C@@]23CCCN2C(=O)CCC[C@@H]13	1
CSc1ccccc1NC(=O)CN(C)CC(=O)Nc1ccccc1C(F)(F)F	12*	TTR inh HuH7=-19;TTR up confirm=0
CCOC(=O)N1CCN(C(=O)C[C@H]2C[C@@]3(C(=O)OC)C(=C[C@H](C(C)C)O[C@@H]3C3CC3)N(Cc3cccc4ccccc34)C2=O)CC1	-1
O=C1NC[C@@H](c2ccccc2)OC(=O)[C@@H](Cc2ccc(F)cc2)C/C=C\C[C@@H]1CC(=O)N(CCO)Cc1ccccc1	-4
FC(F)(F)c1ccccc1Cc1c(C2CCCCC2)nc2c3ccccc3ccn12	0
CCOc1ccc(-n2c(=O)cc(N3CCN(c4ccc(F)cc4)CC3)[nH]c2=O)cc1	1
Cc1nc2ccc(C(=O)N3c4ccccc4N=C(c4ccc5c(c4)OCO5)C3C(=O)NCc3ccccc3)cc2[nH]1 (stereo not given)	0
O=C(Nc1ccc2c(c1)OCO2)c1n[nH]c(=O)c2ccccc12	0
O=C(O)CNC(=O)C1(N2C(=O)c3ccccc3C2=O)CCCC1	0
COC(=O)Oc1ccc(/C=N/NC(=O)CSCc2ccc(Cl)cc2)cc1OC	-4
COc1cc(CNCc2ccc(C)cc2)cc(OC)c1OC	2
CCOC(=O)N/N=C/c1ccccc1OCc1ccc(Cl)cc1	-2
CC1CN(C(=S)SCCN2C(=O)CCC2=O)CC(C)O1 (stereo not given)	2
CCOC(=O)c1[nH]c2ccc(F)cc2c1NC(=O)Nc1ccccc1OC	15*	TTR inh HuH7=-20;TTR up confirm=0
CCOc1ccc(C(NC(=O)/C=C/c2ccco2)c2ccc(OC)c(OC)c2)cc1 (stereo not given)	0
C[C@H]1[C@@H](NC(=O)C(c2ccccc2)c2ccccc2)CC[C@@]23CCCN2C(=O)CCC[C@@H]13	0
CCCC1CCC2(CCCN2CCOC(=S)Nc2ccccc2Cl)CC1 (stereo not given)	7
SMILES	TTR transcr act	others
O=C1CN(S(=O)(=O)c2cccc(Br)c2)CCN1	14*	TTR inh HuH7=-10;TTR up confirm=0
Cc1cccc([C@@H]2[C@@H]3C(=O)N(Cc4ccccc4)C(=O)[C@@H]3[C@]3(Cc4ccccc4)C(=O)N(c4cccc(Cl)c4)C(=O)N23)c1	-1
CCOC(=O)C1=C(CSc2nc(-c3ccncc3)ccc2C#N)OC(N)=C(C#N)C1c1ccc(OC)cc1 (stereo not given)	2
O=C(c1ccc(F)cc1)c1cnc(Nc2ccccc2)s1	15*	TTR inh HuH7=-5;TTR up confirm=0
COc1cccc(OC)c1NC(=O)NC(=O)c1c(OC)c(Br)cc([N+](=O)[O-])c1OC	-1
Nc1[nH]c(C(=O)c2ccccc2)c(-c2ccc3ccccc3c2)c1C(=O)NCCc1ccc(Cl)cc1	4
O=C(CCN1C(=O)c2ccccc2C1=O)Nc1nc2ccccc2s1	-1
CCOC(=O)[C@@]12CCC3=C1N(CCC3)C(=O)[C@H](CC(=O)NCc1ccccc1)C2	1
CSc1ncccc1C(=O)OCc1c(F)cccc1Cl	0
c1ccc(-c2nnc(-c3ccccn3)c(-c3ccccn3)n2)nc1	-1
COc1ccc(C(=O)Nc2ccc(C(=O)N3CCCC3)cc2)cc1[N+](=O)[O-]	0
O=C(O)c1ccc2c(c1)-c1cc(C(=O)O)ccc1S2(=O)=O	3
CCOC(=O)C1CCCN(C(=O)c2ccc3ncsc3c2)C1 (stereo not given)	0
C/C(=N\O)c1ccn(S(=O)(=O)c2ccc(Cl)cc2)c1	26*	TTR inh HuH7=-23;TTR up confirm=4

Screens as filed in PubChem BioAssay.
